{
  "source": "PubChem BioAssay (Tox21)",
  "note": "Inconclusive results are not listed. The source made the active and inactive calls. Calls follow the shape of the dose curve; as a rule, active = well fitted curve in the direction sought with a large enough effect in the repeat runs; inconclusive = weak or mixed curves; inactive = no such curve, though single readings can be large; an effect the other way counts as inactive or inconclusive. % is scaled to controls: 0 for no effect and ±100 for the full control effect.",
  "data": [
    {"target": "Nuclear receptor subfamily 1 group I member 2 (Rattus norvegicus) (UniProt Q9R1A7)", "sequence (Q9R1A7 whole entry, looked up)": "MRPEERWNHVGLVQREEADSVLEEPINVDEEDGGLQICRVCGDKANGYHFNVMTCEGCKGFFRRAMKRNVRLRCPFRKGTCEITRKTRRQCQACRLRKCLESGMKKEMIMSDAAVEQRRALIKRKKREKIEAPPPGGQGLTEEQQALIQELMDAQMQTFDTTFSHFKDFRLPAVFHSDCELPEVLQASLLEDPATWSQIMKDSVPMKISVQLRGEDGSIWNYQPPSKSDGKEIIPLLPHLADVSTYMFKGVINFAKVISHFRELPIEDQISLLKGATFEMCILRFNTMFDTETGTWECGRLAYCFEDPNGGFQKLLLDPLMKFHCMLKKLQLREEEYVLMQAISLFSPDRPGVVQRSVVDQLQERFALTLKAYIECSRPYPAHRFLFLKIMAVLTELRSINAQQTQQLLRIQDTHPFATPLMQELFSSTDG", "test": "Rat pregnane X receptor (rPXR) activation by small molecules, qHTS assay (AID 1346983); also: nearly all actives have a fitted effect of over 20% in size", "conditions": "rPXR luciferase reporter cells, One-Glo luminescence, 24 h; max activation: active compounds read high", "summary_of_the_method": "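Cell-based rPXR activation assay: rPXR cells, 2,000 per well, rested 5hr at 37 C, then exposed to compounds in DMSO for 24 hr at 37 C. Luciferase activity read by One-Glo luminescence after 30 min at room temperature.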", "values": [
      {"compound": "CN1CC(=O)N2[C@H](c3ccc4c(c3)OCO4)c3[nH]c4ccccc4c3C[C@@H]2C1=O", "max activation": "0.614% (inactive)"},
      {"compound": "CCOc1ccccc1O[C@H](c1ccccc1)[C@H]1CNCCO1", "max activation": "-0.272% (inactive)"},
      {"compound": "CC(CN(C)C)C(C)(O)Cc1ccc(Cl)cc1", "note": "(centres undefined)", "max activation": "-1.26% (inactive)"},
      {"compound": "CO/N=C(/C(=O)N[C@@H]1C(=O)N2C(C(=O)O)=C(COC(N)=O)CS[C@H]12)c1ccco1", "max activation": "-0.884% (inactive)"},
      {"compound": "OC[C@H]1O[C@@H](n2cnc3c(=S)nc[nH]c32)[C@H](O)[C@@H]1O", "max activation": "-1.15% (inactive)"},
      {"compound": "Cc1cc2c(OCC(CNC(C)(C)C)OC(=O)c3ccccc3)cccc2[nH]1", "note": "(centres undefined)", "max activation": "-3.65% (inactive)"},
      {"compound": "CCOc1ccc(Cc2nccc3cc(OCC)c(OCC)cc23)cc1OCC", "max activation": "-4.93% (inactive)"},
      {"compound": "Cc1[nH]cnc1CN1CCc2c(c3ccccc3n2C)C1=O", "max activation": "1.25% (inactive)"},
      {"compound": "O[C@@H]1CO[C@H]2[C@@H]1OC[C@@H]2O", "max activation": "-1.59% (inactive)"},
      {"compound": "C[C@@H](O)[C@H]1C(=O)N2C(C(=O)O)=C([C@H]3CCCO3)S[C@H]12", "max activation": "-4.46% (inactive)"}
    ]},
    {"target": "Nuclear receptor subfamily 1 group I member 2 (Homo sapiens) (UniProt O75469)", "test": "Human pregnane X receptor (PXR) activation by small molecules, qHTS assay (AID 1346985); also: nearly all actives have a fitted effect of over 40% in size; also: potency is read from the fitted curve at half-maximal effect", "conditions": "DPX-2 HepG2 CYP3A4-luciferase, 24 h; series mostly up to 38.3 µM; activation: at the top concentration", "summary_of_the_method": "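DPX-2 cells (HepG2 co-transfected with a PXR response element and a CYP3A4-promoter luciferase construct) were seeded at 2,000 per well, rested 5 hr at 37C, then exposed to DMSO-dissolved compounds for 24 hr. Activation was read as luciferase luminescence.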", "values": [
      {"compound": "CCOc1ccccc1O[C@H](c1ccccc1)[C@H]1CNCCO1", "Potency": "22.4 µM (active)"},
      {"compound": "CC(CN(C)C)C(C)(O)Cc1ccc(Cl)cc1", "note": "(centres undefined)", "activation": "-0.721% (inactive)"},
      {"compound": "CC1(CN2CCC(n3c(=O)[nH]c4ccccc43)CC2)OCc2ccccc2-n2cccc21", "note": "(centres undefined)", "Potency": "4.47 µM (active)"},
      {"compound": "OC[C@H]1O[C@@H](n2cnc3c(=S)nc[nH]c32)[C@H](O)[C@@H]1O", "activation": "24.3% (inactive)"},
      {"compound": "Cc1cc2c(OCC(CNC(C)(C)C)OC(=O)c3ccccc3)cccc2[nH]1", "note": "(centres undefined)", "activation": "1.16% (inactive)"},
      {"compound": "Cc1[nH]cnc1CN1CCc2c(c3ccccc3n2C)C1=O", "activation": "1.11% (inactive)"},
      {"compound": "O=C(O)c1cccc(-c2noc(-c3ccccc3F)n2)c1", "activation": "12.2% (inactive)"},
      {"compound": "O[C@@H]1CO[C@H]2[C@@H]1OC[C@@H]2O", "activation": "-9.73% (inactive)"},
      {"compound": "C[C@@H](O)[C@H]1C(=O)N2C(C(=O)O)=C([C@H]3CCCO3)S[C@H]12", "activation": "-6.29% (inactive)"}
    ]}
  ]
}
